In general, inhibition refers to the share of the control response that was lost under treatment.

The results in this text go back to PubChem BioAssay.

SMILES strings stand for the structures. Unmarked numbers belong to inactive results. The rule behind the calls is not given here.

The target in this test is Pantothenate synthetase (Mycobacterium tuberculosis (strain ATCC 25618 / H37Rv)) (UniProt P9WIL5). In words: Coupled enzyme confirmation of inhibitors against recombinant Mtb PanC (AID 375).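 Note: 0% = full reaction with vehicle and 100% = no enzyme background.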 The following applies: coupled enzyme assay; at 10 µM, active compounds read high.
Sequence of Pantothenate synthetase (Mycobacterium tuberculosis (strain ATCC 25618 / H37Rv)) (P9WIL5 whole entry, looked up): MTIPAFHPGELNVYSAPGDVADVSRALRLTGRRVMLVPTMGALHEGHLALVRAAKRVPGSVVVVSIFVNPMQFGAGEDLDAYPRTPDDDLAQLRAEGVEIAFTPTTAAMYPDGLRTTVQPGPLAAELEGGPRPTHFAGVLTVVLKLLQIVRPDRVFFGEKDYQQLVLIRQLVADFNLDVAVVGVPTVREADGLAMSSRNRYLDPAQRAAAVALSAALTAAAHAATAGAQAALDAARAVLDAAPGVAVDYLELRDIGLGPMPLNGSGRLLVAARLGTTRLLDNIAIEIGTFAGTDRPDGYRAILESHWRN
On to `CCOCCCNc1ncnc2c1[nH]c1ccccc12`, for which the inhibition is 0%.
For `Cc1nn(Cc2ccccc2)c(C)c1NC(=O)c1cc(-c2ccco2)on1`, the inhibition is 3%.
In the case of `O=C(c1cccs1)N(Cc1ccco1)Cc1cc2ccccc2[nH]c1=O`, the inhibition was 0%.
In the case of `CCn1c(C)nc2cc(C(=O)OC(C(F)(F)C(F)F)C(F)(F)C(F)F)ccc21`, the inhibition was 0%.
The same measure for `COc1ccc(N(CC(=O)N2CCN(Cc3ccc4c(c3)OCO4)CC2)S(C)(=O)=O)cc1OC`: 5%.
The same measure for `COc1ccc(Cn2c(-c3ccco3)nc3oc4ccccc4c(=O)c3c2=O)cc1`: 0%.
As for `O=C(NC1CC1)C1CCN(c2ccc(S(=O)(=O)N3CCOCC3)cc2)CC1`, the inhibition was 0%.
Then `Cc1ccc(S(=O)(=O)NCCNC(=O)C2CCCNC2=O)cc1` (configuration not stated), with 6%; and `O=C1CCc2cc(OCCCCc3nnnn3C3CCCCC3)ccc2N1`, with 3%.
Regarding `COc1cccc(C=Nc2ccc3c(c2)OCCO3)c1O`, the inhibition was 3%.
Regarding `C/C(=C\C(=O)O)CC(=O)O`, the inhibition is 0%.
Turning to `O=C(Nc1ccc2c(c1)OCCO2)C1CCCN1S(=O)(=O)c1cccc2cccnc12` (configuration not stated), the inhibition is 0%.
Regarding `S=c1[nH]nc(COc2ccccc2)n1C1CCCCC1`, the inhibition is 0%.
`CCOC(=O)CC12CN3CN(C1)CC(CC(=O)OCC)(C3)C2=O`: the inhibition was 1%.
For the compound `Cc1ccc(S(=O)(=O)N2CCOCC2)cc1C(=O)Nc1nc(-c2cccnc2)cs1`, the inhibition is 0%.
Regarding `Cn1nc(-c2ccc(N3CCCCC3)c(NC(=O)c3ccco3)c2)c2ccccc2c1=O`, the inhibition was 0%.
Turning to `C=CCOc1ccc(/C(CC)=N/O)c(OC)c1`, the inhibition was 0%.
